Source: PubChem BioAssay (Sanford-Burnham Center for Chemical Genomics)
Only some compounds are listed: those with a hit (about 28% of all), similar ones and a draw of the others.
CD11b adhes enh: CD11b/CD18-fibrinogen binding enhancement; P05107+P11215; K562 CD11b/CD18 adhesion to fibrinogen, ATPlite luminescence; activation, % at 10 µM; actives 0.07% (n = 93,000);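 active = 10 µM primary screen giving 50% or more activity, confirmed by 40% or more on retest at that dose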
Target sequence (P05107 whole entry, looked up, other chains not shown): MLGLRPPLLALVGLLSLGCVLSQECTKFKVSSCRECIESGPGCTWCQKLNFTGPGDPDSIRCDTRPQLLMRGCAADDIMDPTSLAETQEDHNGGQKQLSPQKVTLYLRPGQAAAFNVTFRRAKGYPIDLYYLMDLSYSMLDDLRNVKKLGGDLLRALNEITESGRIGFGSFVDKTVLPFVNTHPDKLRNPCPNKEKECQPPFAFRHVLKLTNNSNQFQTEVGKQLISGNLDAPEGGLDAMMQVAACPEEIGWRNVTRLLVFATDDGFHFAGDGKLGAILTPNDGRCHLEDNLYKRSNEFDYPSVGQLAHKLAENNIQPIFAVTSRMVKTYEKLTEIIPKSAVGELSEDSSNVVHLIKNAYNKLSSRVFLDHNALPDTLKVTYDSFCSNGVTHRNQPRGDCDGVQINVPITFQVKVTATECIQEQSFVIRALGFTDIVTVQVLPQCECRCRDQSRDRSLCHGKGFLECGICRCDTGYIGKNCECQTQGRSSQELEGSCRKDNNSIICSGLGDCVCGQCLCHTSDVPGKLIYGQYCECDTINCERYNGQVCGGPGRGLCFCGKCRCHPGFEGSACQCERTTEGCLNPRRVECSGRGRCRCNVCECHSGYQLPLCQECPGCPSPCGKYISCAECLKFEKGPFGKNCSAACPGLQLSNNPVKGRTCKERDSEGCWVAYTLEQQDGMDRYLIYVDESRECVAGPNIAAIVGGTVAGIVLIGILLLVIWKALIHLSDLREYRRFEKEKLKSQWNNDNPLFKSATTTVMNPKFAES
Mac1 fbg inh: CD11b/CD18-fibrinogen binding inhibition | P05107+P11215 | K562 CD11b/CD18 adhesion to fibrinogen, ATPlite luminescence; Mn2+ added to activate the integrin | inhibition, % at 10 µM | actives 0.54% (n = 93,000);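 active = primary inhibition of 50% or more at 10 µM, then 40% or more on retest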
CYP2C19 act: cytochrome P450 2C19 (human) activation; activation factor at 5 µM; P33261; 96,000 tested, under 10 active; recombinant CYP2C19, luciferin-H EGE luminescence; hits give high values; 0 = fully inhibited enzyme, 1 = untreated enzyme;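 active = activation factor of at least 2 at 5 µM in the primary screen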;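 also: 0 = wells with 2.5 mM tranylcypromine and 1 = vehicle-only wells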
CYP2C9 inh: inhibitors of human CYP2C9; CYP2C9 Supersomes, luciferin-H conversion, luminescence; inhibition, % at 5 µM; actives 20% (n = 96,000);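 active = blocking of liver enzyme CYP2C9 beyond about 50% at 5 µM, limit read from the data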
CYP2C19 inh: human CYP2C19 inhibition; CYP2C19 Supersomes, luciferin-H EGE luminescence, 30 min; P33261; actives 21% (n = 96,000); inhibition, % at 5 µM; AID 778;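 active = CYP2C19 inhibition above a set limit at 5 µM in the primary screen, cut at about 50% in these data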;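 also: plate controls were negative control wells for no effect and 2.5 mM tranylcypromine positive control for full effect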
CYP2C9 act: increases human cytochrome P450 2C9 activity. AID 1024. recombinant CYP2C9, luciferin-H conversion, luminescence; hits give high values; factor 1 = untreated enzyme, 0 = blocked. activation factor at 5 µM. P11712. actives 1.4% (n = 96,000);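 active = activation factor of 2 or more for CYP2C9 at a 5 µM dose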;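 also: 0 = sulfaphenazole-blocked wells and 1 = vehicle-only wells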
Active calls of the source: *.

Results for O=C(CN1CCN(C(=O)c2ccco2)CC1)Nc1cc(Cl)ccc1Cl ?
CYP2C19 act: 0.8; CYP2C9 inh: 29.9; CYP2C19 inh: 19.7; CYP2C9 act: 0.7

Results for O=C(NCCC1=CCCCC1)C1CCCN(c2nc3ccccc3o2)C1 (centres undefined) ?
CYP2C19 act: 0.6; CYP2C9 inh: 51.1*; CYP2C19 inh: 44.6; CYP2C9 act: 0.5

What do the screens show for `O=C(COc1ccc2ccccc2c1Br)Nn1cnnc1`?
CD11b adhes enh: 7.0; Mac1 fbg inh: -31.3; CYP2C19 act: 0; CYP2C9 inh: 84.6*; CYP2C19 inh: 98.5*; CYP2C9 act: 0.2

Results for Cn1c(NC(=O)c2cc(Cl)ccc2Cl)cc(=O)n(C)c1=O ?
CD11b adhes enh: 1.4; Mac1 fbg inh: 5.5; CYP2C19 act: 0.7; CYP2C9 inh: 15.8; CYP2C19 inh: 25.6; CYP2C9 act: 0.8

Results for CCOC(=O)c1c(C)c(C(=O)NCc2ccccn2)c(C)n1CC ?
CD11b adhes enh: 6.4; Mac1 fbg inh: -21.9; CYP2C19 act: 0.7; CYP2C9 inh: 9.5; CYP2C19 inh: 30.0; CYP2C9 act: 0.9

How did COc1cc(OC)cc(C(=O)NCc2nc(-c3ccccc3)no2)c1 do in these assays?
CD11b adhes enh: 3.0; Mac1 fbg inh: 2.4; CYP2C19 act: 0.3; CYP2C9 inh: 61.0*; CYP2C19 inh: 73.3*; CYP2C9 act: 0.4

What do the screens show for `COc1cc2cc(CN(Cc3nnnn3Cc3ccco3)C3CCCCC3)c(=O)[nH]c2cc1OC`?
CD11b adhes enh: 1.9; Mac1 fbg inh: 13.0; CYP2C19 act: 0.8; CYP2C9 inh: 11.9; CYP2C19 inh: 18.0; CYP2C9 act: 0.9

How did Cc1ccc(Nc2ncccc2C(=O)NCc2cccs2)c(C)c1 do in these assays?
CYP2C19 act: 0.8; CYP2C9 inh: 28.6; CYP2C19 inh: 22.7; CYP2C9 act: 0.7

What do the screens show for `O=C(NNC(=O)C1CCCO1)c1ccc(Cl)cc1` (centres undefined)?
CD11b adhes enh: -1.4; Mac1 fbg inh: -35.3; CYP2C19 act: 1; CYP2C9 inh: 7.2; CYP2C19 inh: -4.2; CYP2C9 act: 0.9

Results for Cn1nc(C(C)(C)C)cc1C(=O)NCc1ccc(N2CCCC2=O)cc1 ?
CD11b adhes enh: -6.4; Mac1 fbg inh: 84.1*; CYP2C19 act: 1.1; CYP2C9 inh: -22.3; CYP2C19 inh: -10.4; CYP2C9 act: 1.2

What do the screens show for `O=C1c2ccccc2C(Nc2ccc(Cl)cn2)N1Cc1ccccc1` (centres undefined)?
CD11b adhes enh: -4.6; Mac1 fbg inh: 11.7; CYP2C19 act: 0.2; CYP2C9 inh: 70.3*; CYP2C19 inh: 81.3*; CYP2C9 act: 0.3

Results for O=C(COC(=O)c1cccs1)NCc1ccccc1 ?
CD11b adhes enh: -6.4; Mac1 fbg inh: 12.1; CYP2C19 act: 0.1; CYP2C9 inh: 22.6; CYP2C19 inh: 91.8*; CYP2C9 act: 0.8

Results for O=S(=O)(c1ccc2nc(Cc3ccccc3)[nH]c2c1)N1CCOCC1 ?
CD11b adhes enh: -1.3; Mac1 fbg inh: -1.8; CYP2C19 act: 0.6; CYP2C9 inh: 47.4; CYP2C19 inh: 36.4; CYP2C9 act: 0.5

How did O=C(CSc1nnc2sc3ccccc3n12)c1ccco1 do in these assays?
CD11b adhes enh: -3.1; Mac1 fbg inh: -44.0; CYP2C19 act: 0.5; CYP2C9 inh: -78.1; CYP2C19 inh: 51.2*; CYP2C9 act: 1.8

Results for O=S1(=O)C=CC(Nc2cccc(Cl)c2)C1 (centres undefined) ?
CD11b adhes enh: -0.9; Mac1 fbg inh: -13.9; CYP2C19 act: 0.8; CYP2C9 inh: 71.0*; CYP2C19 inh: 18.1; CYP2C9 act: 0.3

What do the screens show for `CCOC(=O)c1[nH]cc(-c2ccccc2)c1N1CCOCC1`?
CYP2C19 act: 0.1; CYP2C9 inh: 30.9; CYP2C19 inh: 93.3*; CYP2C9 act: 0.7

Results for COc1ccc(NC(=O)CN2C(=O)C(C)Oc3ccccc32)cc1 (centres undefined) ?
CD11b adhes enh: 1.7; Mac1 fbg inh: -14.6; CYP2C19 act: 0.7; CYP2C9 inh: 1.1; CYP2C19 inh: 26.2; CYP2C9 act: 1

What do the screens show for `O=C(Nc1nccs1)c1nc(-c2ccccc2)n(-c2ccccc2)n1`?
CD11b adhes enh: -4.0; Mac1 fbg inh: -2.5; CYP2C19 act: 1; CYP2C9 inh: -4.8; CYP2C19 inh: -4.1; CYP2C9 act: 1

How did c1ccc(OCCn2cnc3ccccc32)cc1 do in these assays?
CD11b adhes enh: 0.9; Mac1 fbg inh: -39.7; CYP2C19 act: 0.7; CYP2C9 inh: 10.6; CYP2C19 inh: 26.7; CYP2C9 act: 0.9

What do the screens show for `O=C(NC(NC(=S)Nc1cccc(Cl)c1)C(Cl)(Cl)Cl)OCc1ccccc1` (centres undefined)?
CD11b adhes enh: -1.2; Mac1 fbg inh: -2.4; CYP2C19 act: 0.4; CYP2C9 inh: 65.8*; CYP2C19 inh: 60.4*; CYP2C9 act: 0.3

How did COc1ccccc1C(=O)NC(C)c1ccccc1 (centres undefined) do in these assays?
CD11b adhes enh: 0.8; Mac1 fbg inh: -15.0; CYP2C19 act: 0.4; CYP2C9 inh: -140.1; CYP2C19 inh: 55.6*; CYP2C9 act: 2.4*

Results for COc1cccc2cc(C(N)=O)/c(=N/NC(=O)COc3ccc(Cl)cc3)oc12 ?
CD11b adhes enh: 27.1; Mac1 fbg inh: -8.4

How did COc1cccc(C(=O)Nc2ccccc2N2CCCC2)c1 do in these assays?
CD11b adhes enh: 6.9; Mac1 fbg inh: -35.6; CYP2C19 act: 0.3; CYP2C9 inh: 26.3; CYP2C19 inh: 68.7*; CYP2C9 act: 0.7

How did Cc1cccc(C(=O)NCCN2CCN(c3ccccc3)CC2)c1 do in these assays?
CD11b adhes enh: -0.9; Mac1 fbg inh: -14.6; CYP2C19 act: 0.9; CYP2C9 inh: 12.3; CYP2C19 inh: 11.4; CYP2C9 act: 0.9

What do the screens show for `O=C(O)c1ccc(N2Cc3ccccc3C2)cc1O`?
CD11b adhes enh: -1.0; Mac1 fbg inh: 4.8; CYP2C19 act: 0.5; CYP2C9 inh: 52.6*; CYP2C19 inh: 47.5; CYP2C9 act: 0.5

What do the screens show for `COC(=O)c1cc(Br)c(=O)n(-c2cc(C)on2)c1`?
CD11b adhes enh: -2.0; Mac1 fbg inh: -5.2; CYP2C19 act: 0.4; CYP2C9 inh: 50.4*; CYP2C19 inh: 58.9*; CYP2C9 act: 0.5

What do the screens show for `C/C(N)=C(/C#N)C(=O)CSc1nc2ccc(C)cc2[nH]1`?
CD11b adhes enh: -3.8; Mac1 fbg inh: -16.0; CYP2C19 act: 0.1; CYP2C9 inh: 62.6*; CYP2C19 inh: 88.4*; CYP2C9 act: 0.4
